Where a name gives a salt, the structure may show the parent alone. ± gives the standard deviation of the averaged measurements.
The molecules below were run on HT-1080 (assay: relative cell viability with RSL3 co-treatment (fraction of control); higher = stronger protection from RSL3-induced ferroptosis (higher viability)). Settings: 10 µM.
`CNC(=O)Nc1ccc(-c2nc(N3CC4CCC(C3)O4)c3cnn(C4CCC5(CC4)OCCO5)c3n2)cc1` showed a relative cell viability of 0.483 ± 0.14. For `CN1CCN(CCOc2cc(OC3CCOCC3)c3c(Nc4c(Cl)ccc5c4OCO5)ncnc3c2)CC1` [Saracatinib (AZD0530)], the relative cell viability was 0.727 ± 0.16. Molecule `CC(C)(C)c1cc(/C=C(\C#N)C(N)=S)cc(C(C)(C)C)c1O` [Tyrphostin AG 879] has a relative cell viability of 0.69 ± 0.017. `Cn1cnc(N)c2ncnc1-2` [3-Methyladenine (3-MA)] was tested, and the relative cell viability was 0.76 ± 0.078. With `N#Cc1c(NC(=O)c2cccc3ccccc23)sc2c1CCCC2` [JNK Inhibitor IX] the relative cell viability was 0.573 ± 0.049. `Cc1cnc(Nc2ccc(N3CCN(C)CC3)cc2)nc1Nc1cccc(S(=O)(=O)NC(C)(C)C)c1` gave a relative cell viability of 0.223 ± 0.061. In the case of `CC1(COc2ccc3c(c2)ncn3-c2ccc3cccc(N4CCC(N)CC4)c3n2)COC1`, the relative cell viability is reported as 0.683 ± 0.27. `OCCn1cc(-c2cnc3nnn(Cc4ccc5ncccc5c4)c3n2)cn1` gave a relative cell viability of 0.813 ± 0.09. `C=CC(=O)Nc1ccc2ncnc(Nc3ccc(OCc4cccc(F)c4)c(Cl)c3)c2c1` was tested, and the relative cell viability was 1.01 ± 0.01. In the case of `COc1cc2ncnc(Oc3cccc(NC(=O)Nc4cc(C(C)(C)C(F)(F)F)on4)c3)c2cc1OC`, the relative cell viability is reported as 0.68 ± 0.17. With `CCCS(=O)(=O)Nc1ccc(F)c(C(=O)c2c[nH]c3ncc(Cl)cc23)c1F` the relative cell viability was 0.64 ± 0.036. For `COc1ccc(-c2cc3c(C)nc(N)nc3n([C@H]3CC[C@H](OCCO)CC3)c2=O)cn1`, the relative cell viability was 0.597 ± 0.16. Work on `C=CC(=O)Nc1cccc(Sc2nc(Nc3ccc(N4CCN(C)CC4)cc3)ncc2Cl)c1` yielded a relative cell viability of 0.423 ± 0.035. `Cc1cnc(NC(=O)Nc2cc(Br)c(C)cc2OC[C@@H]2CNCCO2)cn1` showed a relative cell viability of 0.447 ± 0.17. `c1cc(-c2cnn3cc(-c4ccc(OCCN5CCCCC5)cc4)cnc23)ccn1` [Dorsomorphin 2HCl] gave a relative cell viability of 0.463 ± 0.18. `C=CC(=O)N1CCC[C@@H](n2nc(-c3ccc(Oc4ccccc4)cc3)c3c(N)ncnc32)C1` was tested, and the relative cell viability was 0.933 ± 0.11. Molecule `O=C(NC(NC(=S)Nc1ccc(F)c([N+](=O)[O-])c1)C(Cl)(Cl)Cl)C(c1ccccc1)c1ccccc1` (centres undefined) has a relative cell viability of 0.62 ± 0.095. `CN1CCN(c2ccc3nc(-c4c(N)c5c(F)cccc5[nH]c4=O)[nH]c3c2)CC1` [Dovitinib (TKI-258) Dilactic Acid] gave a relative cell viability of 0.563 ± 0.25. `COc1cc(N2CCC(N(C)C)CC2)ccc1Nc1ncc(Cl)c(Nc2ccccc2P(C)(C)=O)n1` gave a relative cell viability of 0.36 ± 0.082. Molecule `O=c1sn(-c2cccc3ccccc23)c(=O)n1Cc1ccccc1` [Tideglusib] has a relative cell viability of 0.74 ± 0.035. For `Cc1[nH]c(/C=C2\C(=O)Nc3ccc(S(=O)(=O)Cc4c(Cl)cccc4Cl)cc32)c(C)c1C(=O)N1CCC[C@@H]1CN1CCCC1`, the relative cell viability was 0.19 ± 0.046. `CCN(CC)CCCC(C)Nc1ccnc2cc(Cl)ccc12` (centres undefined) [Chloroquine Phosphate] gave a relative cell viability of 0.817 ± 0.12. Molecule `CC(C)(O)CNc1ncc(-c2ccnc(Nc3ccnc(Cl)c3)n2)c(CC2CC2)n1` has a relative cell viability of 0.503 ± 0.031. `C[C@@H]1CN(CC(=O)Nc2ccc3c(c2)Cc2cccc(-c4cc(=O)cc(N5CCOCC5)o4)c2S3)C[C@H](C)O1` gave a relative cell viability of 0.46 ± 0.11. `NC[C@@](O)(c1ccc(Cl)cc1)c1ccc(-c2cn[nH]c2)cc1` was tested, and the relative cell viability was 0.687 ± 0.22. Molecule `CN1CC[C@H](c2c(O)cc(O)c3c(=O)cc(-c4ccccc4Cl)oc23)[C@H](O)C1` [Flavopiridol HCl] has a relative cell viability of 0.763 ± 0.17. `Cc1cc(Nc2cc(N3CCN(C)CC3)nc(/C=C/c3ccccc3)n2)n[nH]1` showed a relative cell viability of 0.203 ± 0.1. With `CC[C@H](Nc1ncnc2[nH]cnc12)c1nc2cccc(F)c2c(=O)n1-c1ccccc1` [Idelalisib (CAL-101, GS-1101)] the relative cell viability was 0.753 ± 0.031. `N#Cc1ccc2[nH]c(O)c(-c3ccc(CN4CCOCC4)cn3)c2c1` was tested, and the relative cell viability was 0.75 ± 0.046. With `Cc1cc(C(C)Nc2ccccc2)c2nc(N3CCOCC3)cc(=O)n2c1` (centres undefined) the relative cell viability was 0.627 ± 0.059. `N[C@@H]1CCCN(c2c(/C=C3\SC(=O)NC3=O)cccc2-c2ccccc2)C1` showed a relative cell viability of 0.697 ± 0.13. Work on `Nc1nc(Nc2ccc(S(N)(=O)=O)cc2)nn1C(=O)c1c(F)cccc1F` yielded a relative cell viability of 0.53 ± 0.095. `Cn1c(Nc2ccc(C(F)(F)F)cc2)nc2cc(Oc3ccnc(-c4ncc(C(F)(F)F)[nH]4)c3)ccc21` showed a relative cell viability of 0.593 ± 0.091. With `Nc1ncnc2c1c(-c1cnc3[nH]ccc3c1)nn2C1CCCC1` the relative cell viability was 0.397 ± 0.092. `CN(C)Cc1cccc(N/C(=C2\C(=O)Nc3cc(C(N)=O)ccc32)c2ccccc2)c1` showed a relative cell viability of 0.627 ± 0.045. `CNC(=O)c1cccc(-c2ccc3c(N4CCOC[C@@H]4C)nc(N4CCOC[C@@H]4C)nc3n2)c1` [Vistusertib (AZD2014)] showed a relative cell viability of 0.52 ± 0.18. For `O=C(Nc1ccccc1C(=O)NC1CCCCNC1=O)c1cc2ccccc2s1` (centres undefined), the relative cell viability was 0.803 ± 0.011. `COc1cc2c(Oc3ccc4[nH]c(C)cc4c3F)ncnc2cc1OCCCN1CCCC1` [Cediranib (AZD2171)] was tested, and the relative cell viability was 0.283 ± 0.023. In the case of `CS(=O)(=O)CCNCc1ccc(-c2ccc3ncnc(Nc4ccc(OCc5cccc(F)c5)c(Cl)c4)c3c2)o1` [Lapatinib], the relative cell viability is reported as 1.21 ± 0.064.

Reference: the supplement of paper PMC9588786
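Further: viability read as CCK-8 absorbance at 450 nm in cells co-exposed to the GPX4 inhibitor RSL3, relative to a 0.01% DMSO vehicle control.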
